Assay results: PubChem BioAssay AID1662 (Broad Institute, 2009)
The campaign covered roughly 300,000 compounds. About 4,000 (1.3%) were called active. Only a selection was taken, and actives are over-represented in it overall. A number with no mark means an inactive call.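 Rule for the calls: active = mean replicate score, as percent of positive control median, at least 50; inconclusive = mean below 50 but one replicate at or above 50; inactive = mean and every replicate below 50.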

Experiment: S. pyogenes SKKanGAS growth inhibitors in kanamycin, primary screen, streptokinase expression inhibitor project, SKKanGAS strain, BacTiter-Glo luminescence (AID 1662);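 note: strain carries kanamycin resistance gene driven by streptokinase promoter and grows in 40 µg/ml kanamycin; loss of luminescence reflects streptokinase promoter inhibition or plain growth inhibition; 0% = median of DMSO wells and 100% = positive control at its reference dose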
Details: 6 h, at 7.5 µM, hits give high values

| SMILES | inhibition |
| --- | --- |
| N#CC1(NC(=O)COC(=O)Cc2n[nH]c(=O)c3ccccc23)CCCCC1 | -3.3% |
| COc1cc2c(cc1OC)C(c1cccc([N+](=O)[O-])c1)=NCC2 | -3.25% |
| COc1ccc(CCNC(=O)CCCCCNC(=O)N2CCn3c2nc2ccccc23)cc1OC | 3.33% |
| COc1cc(/C=N\Nc2nc(-c3cccs3)c(NC(C)=O)s2)ccc1O | 1.83% |
| COCc1ccc(C(=O)NC2CC(C)(C)Cc3c2cnn3-c2ccc(C)cc2)o1 (stereo unspecified) | -6.03% |
| O=C(NC1CCN(C(=S)NCc2ccco2)CC1)c1ccc(F)cc1 | 13.3% |
| Oc1ccccc1C1=NN(c2ccccc2)C(c2ccccc2)C1 (stereo unspecified) | 93.5% (active) |
| COCc1cc(=O)n2[nH]c(C)c(-c3ccccc3)c2n1 | -14.5% |
| O=C(CN1C(=O)/C(=C\c2ccccc2F)SC1=S)Nc1nc2ccccc2s1 | 94.2% (active) |
| CN(c1cccc(NC(=O)Nc2ccc(Cl)cc2)c1)S(C)(=O)=O | -13.9% |
| Cc1nc(COc2cc3oc(=O)cc(C)c3cc2Cl)cs1 | -7.93% |
| CCC(C)C(=O)Nc1cc([N+](=O)[O-])ccc1Cl (stereo unspecified) | -5.67% |
| Cc1ccc(C2(c3ccc(C)cc3)NC(=O)N(Cc3c(C)noc3C)C2=O)cc1 | 4.44% |
| CCCC(=O)NC(Nc1ccccc1OC)C(Cl)(Cl)Cl (stereo unspecified) | 1.6% |
| CC(C)Cn1c(CCC(=O)O)ccc1-c1cccs1 | -8.87% |
| CCN(CC(=O)Nc1cc(Cl)ccc1C)C(=O)CN1C(=O)NC2(CCCC2)C1=O | 9.28% |
| CCN(CC)C(=O)CS(=O)CC(=O)Nc1cc(OCCOC)c(Cl)cc1Cl (stereo unspecified) | 0.17% |
| NC(=O)c1nnsc1-c1ccc(-c2snnc2C(N)=O)cc1 | 2.07% |
| O=C(Nc1nnc(-c2ccco2)o1)c1ccc(S(=O)(=O)N2CCOCC2)cc1 | 1.36% |
| O=C(Nc1nnc(-c2ccccc2)o1)c1cc(-c2cccs2)nc2ccccc12 | 92.3% (active) |
| CC(=O)Nc1ccc(S(=O)(=O)Nc2nc(-c3ccc(C(C)(C)C)cc3)cs2)cc1 | 0.664% |

| SMILES | inhibition |
| --- | --- |
| CC1(C(=O)NNC(=S)NCC2CCCO2)CC1(Cl)Cl (stereo unspecified) | 2.55% |
| O=C(c1cccc(F)c1)N1CCN(c2ccc([N+](=O)[O-])c3cccnc23)CC1 | -4.2% |
| OC(COc1cccc2ccccc12)CN1CCN(c2ccccn2)CC1 (stereo unspecified) | 13.1% |
| Cc1ccc(NC2=C(Cl)C(=O)OC2OC(=O)c2ccccc2C)cc1 (stereo unspecified) | 66% (active) |
| Cn1nc(-c2ccccc2)c(CSc2cccc(Cl)c2)c1Cl | 61.6% (active) |
| O=C(CCc1ccccc1)NNC(=O)COc1ccc(Cl)cc1 | 5.54% |
| O=S(=O)(c1cc(Cl)ccc1Cl)N1CCN(Cc2ccco2)CC1 | 2.62% |
| COCC1CCCN(C(=O)c2ccc3oc(C(C)C)nc3c2)C1 (stereo unspecified) | -3.17% |
| Cc1cc(C)cc(N(CCC#N)C(=O)CN2C(=O)NC3(CCCC3)C2=O)c1 | -1.7% |
| CCNC(=O)c1cnn(-c2ccccc2)c1-c1ccccc1 | -2.93% |
| C=CCC(C(=O)c1ccccc1)[N+](C)(C)CC=C (stereo unspecified) | 2.59% |
| COC(=O)N/N=C/c1cn(CCCOc2ccc(C)cc2)c2ccccc12 | 8.83% |
| Oc1c(Cl)cc(Cl)c(Cl)c1Cc1c(O)c(Cl)cc(Cl)c1Cl | 109% (active) |
| N#C/C(=C(/O)Cc1cccc2ccccc12)c1nc2ccccc2s1 | 79.1% (active) |
| COCCN(C(=O)COC(=O)Cc1cccc(OC)c1)c1c(N)n(Cc2ccccc2)c(=O)[nH]c1=O | -1.12% |
| Cc1ccsc1CNn1cnnc1SCc1ccccc1F | -0.394% |
| CC(=O)c1ccc(N2CCN(C(=O)CCNC(=O)Cn3ccc4ccccc4c3=O)CC2)cc1 | 0.0785% |
| CC(=O)Nc1ccc(NS(=O)(=O)c2ccc3c(c2)NC(=O)CC(=O)N3)cc1 | -2.61% |
| COc1ccc(Sc2nc(-c3ccccc3)ncc2OC)cc1 | 0.835% |
| CC1CCc2c(nc3ncnn3c2Nc2ccc(OC(F)(F)F)cc2)C1 (stereo unspecified) | 2.5% |
| O=C(/C=C/c1ccc([N+](=O)[O-])o1)NNC(=O)c1ccc(F)cc1 | 52.7% (active) |

| SMILES | inhibition |
| --- | --- |
| O=C1CC2(CCCC2)Oc2ccc(Cl)cc21 | 9.19% |
| O=C(c1ccc(F)cc1)C1CCN(Cc2cn[nH]c2-c2ccccc2)CC1 | -0.535% |
| COc1ccccc1OCC(=O)Nc1c2c(nn1-c1ccc(F)cc1)CS(=O)(=O)C2 | 74.3% (active) |
| O=C(N/N=C/c1cccc([N+](=O)[O-])c1)c1ccncc1 | 1.34% |
| COC(=O)c1cc(CNC(=O)CC(C)c2ccccc2)ccc1OC (stereo unspecified) | -1.27% |
| CCOC(=O)NNc1cc(C(F)(F)F)ccn1 | 0.731% |
| Cc1ccc(S(=O)(=O)c2ccc(Cl)cc2)cc1S(=O)(=O)NC(C(=O)O)C(C)C (stereo unspecified) | 0.0508% |
| O=c1c([N+](=O)[O-])cccn1Cc1ccc(F)cc1Cl | 55.4% (active) |
| Oc1ccc2ccccc2c1N=Nc1nccs1 | 106% (active) |
| COc1ccc(-n2c(SCC(=O)Nc3ccc4c(c3)OCO4)nnc2C(C)N2CCCCC2)cc1 (stereo unspecified) | -5.05% |
| O=C(Cc1c(F)cccc1Cl)N1CCN(C(=O)c2ccco2)CC1 | -1.63% |
| COc1ccc(/C=N/Nc2cc(N3CCOCC3)nc(C)n2)c(OC)c1 | 14.3% |
| Cc1cc(C)c2c(=O)[nH]c(SCC(=O)Nc3ccc(Br)cc3)nc2n1 | 30% |
| CCN1C(=O)[C@H]2[C@@H](c3ccc(-c4ccc(F)cc4)cc3)N[C@@](Cc3ccccc3)(C(=O)OC)[C@H]2C1=O | 9.27% |
| COc1cccc2sc(NNC(=O)c3nc4ccccc4s3)nc12 | 92.6% (active) |
| COc1ccc2nc(NC(=O)c3ccc(Br)s3)sc2c1 | 38.2% |
| CCCn1c(NC(=O)C23CC4CC(CC(O)(C4)C2)C3)nc2ccccc21 | 54.4% (active) |
| O=C1Cc2ccccc2Sc2ccc(Cl)cc21 | 75% (active) |
| NCC(=O)c1cccc2ccc[n+]([O-])c12 | -3.82% |
